The record followed here is PubChem BioAssay.

The test system of assay [1] is Plasmodium falciparum Sir2 (PF13_0152, Sir2A). Nature of the assay: Plasmodium falciparum Sir2A binding compounds – biochemical, small-molecule microarray, 635 nm fluorescence, primary screen (AID 1098).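 Note: score merges spot fluorescence intensity with its signal-to-noise ratio.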 The following applies: fluorescence 635 nm, higher = more signal.
Assay [2] is described as follows: probe aDKK1 binding to arrayed compounds – biochemical, biotinylated probe, 635/667 nm fluorescence, primary screen (AID 1099).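 Note: score merges 667nm spot fluorescence with signal to noise across triplicate slides.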 The following applies: small-molecule microarray, higher = more signal.
Assay [3] in a line: probe aCHRDL2 binding to arrayed compounds – biochemical, biotinylated probe, 635/667 nm fluorescence, primary screen (AID 1100). The following applies: small-molecule microarray, higher = more signal.
The nature of assay [4]: change in splice reporter luminescence, either direction, cell-based, HEK293, spliceosome inhibition project, primary screen (AID 1101).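 Note: HEK293 cells carrying a splicing-competent luciferase reporter gene; test concentration not given here.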 Particulars: HEK293 splicing luciferase reporter, 24 h, higher = more signal, called active from +8 up or from −8 down.
Assay [5] deals with Fibroblast growth factor 10 (Homo sapiens) (UniProt O15520). Nature of the assay: compounds binding fibroblast growth factor 10 – biochemical, small-molecule microarray, 635 nm fluorescence, primary screen (AID 1102). Particulars: FGF10 binding, fluorescence 635 nm, higher = more signal.
Chain of Fibroblast growth factor 10 (Homo sapiens) (O15520 whole entry, looked up): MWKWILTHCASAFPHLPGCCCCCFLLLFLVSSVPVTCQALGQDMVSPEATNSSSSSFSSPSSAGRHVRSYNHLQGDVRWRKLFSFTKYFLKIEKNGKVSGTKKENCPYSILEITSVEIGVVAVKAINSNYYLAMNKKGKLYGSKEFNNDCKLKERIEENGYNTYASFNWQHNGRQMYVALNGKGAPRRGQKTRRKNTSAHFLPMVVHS
For assay [6], the system named is glycogen synthase kinase-3 (GSK3A per assay name; protocol says GSK3B). Put plainly: compounds binding glycogen synthase kinase-3 – biochemical, small-molecule microarray, 635 nm fluorescence, GSK3A, primary screen (AID 1103). Note: the record names both GSK3A and GSK3B. The following applies: fluorescence 635 nm, higher = more signal.
For assay [7], the target named is Epidermal growth factor receptor (Homo sapiens) (UniProt P00533). Nature of the assay: compounds binding epidermal growth factor receptor – biochemical, small-molecule microarray, 635 nm fluorescence, primary screen (AID 1104).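 Note: score merges 667 nm emission intensity with spot signal to noise over triplicate slides.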 The following applies: EGFR binding, higher = more signal.
Chain of Epidermal growth factor receptor (Homo sapiens) (P00533 whole entry, looked up): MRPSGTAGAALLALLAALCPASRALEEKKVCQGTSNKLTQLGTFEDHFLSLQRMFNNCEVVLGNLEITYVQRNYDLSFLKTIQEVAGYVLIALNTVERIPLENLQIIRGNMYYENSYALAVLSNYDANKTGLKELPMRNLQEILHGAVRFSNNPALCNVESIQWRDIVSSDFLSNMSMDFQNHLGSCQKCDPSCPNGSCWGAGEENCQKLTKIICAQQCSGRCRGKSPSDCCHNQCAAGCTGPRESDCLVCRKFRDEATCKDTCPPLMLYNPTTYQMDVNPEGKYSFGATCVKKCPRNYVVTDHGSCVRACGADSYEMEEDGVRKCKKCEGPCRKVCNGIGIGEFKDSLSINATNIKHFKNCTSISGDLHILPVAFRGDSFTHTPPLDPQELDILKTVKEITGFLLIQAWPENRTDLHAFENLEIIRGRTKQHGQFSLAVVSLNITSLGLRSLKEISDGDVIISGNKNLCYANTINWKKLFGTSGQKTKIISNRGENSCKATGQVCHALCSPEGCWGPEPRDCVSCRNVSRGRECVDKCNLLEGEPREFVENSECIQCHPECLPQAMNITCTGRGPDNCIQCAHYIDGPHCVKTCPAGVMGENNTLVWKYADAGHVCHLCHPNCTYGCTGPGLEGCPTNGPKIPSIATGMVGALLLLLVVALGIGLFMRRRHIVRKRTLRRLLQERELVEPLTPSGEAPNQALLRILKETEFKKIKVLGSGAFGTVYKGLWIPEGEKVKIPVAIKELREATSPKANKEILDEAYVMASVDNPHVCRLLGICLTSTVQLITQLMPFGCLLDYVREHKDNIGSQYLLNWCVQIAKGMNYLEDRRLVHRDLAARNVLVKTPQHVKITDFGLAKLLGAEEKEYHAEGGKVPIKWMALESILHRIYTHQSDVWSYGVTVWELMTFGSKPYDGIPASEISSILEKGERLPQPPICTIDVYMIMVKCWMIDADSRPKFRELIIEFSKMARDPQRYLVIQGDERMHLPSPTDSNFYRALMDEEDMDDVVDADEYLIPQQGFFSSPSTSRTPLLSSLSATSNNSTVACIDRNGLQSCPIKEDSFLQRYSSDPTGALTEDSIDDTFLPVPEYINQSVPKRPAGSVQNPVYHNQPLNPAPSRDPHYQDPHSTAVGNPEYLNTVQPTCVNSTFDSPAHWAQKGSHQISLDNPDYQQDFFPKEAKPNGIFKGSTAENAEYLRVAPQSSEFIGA
The target of assay [8] is Follistatin-related protein 3 (Homo sapiens) (UniProt O95633). Nature of the assay: compounds binding follistatin-related protein 3 – biochemical, small-molecule microarray, 635 nm fluorescence, primary screen (AID 1105).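 Note: score merges emission near 667 nm and signal to noise per printed spot across three slides.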 The following applies: FSTL3 binding, higher = more signal.
Chain of Follistatin-related protein 3 (Homo sapiens) (O95633 whole entry, looked up): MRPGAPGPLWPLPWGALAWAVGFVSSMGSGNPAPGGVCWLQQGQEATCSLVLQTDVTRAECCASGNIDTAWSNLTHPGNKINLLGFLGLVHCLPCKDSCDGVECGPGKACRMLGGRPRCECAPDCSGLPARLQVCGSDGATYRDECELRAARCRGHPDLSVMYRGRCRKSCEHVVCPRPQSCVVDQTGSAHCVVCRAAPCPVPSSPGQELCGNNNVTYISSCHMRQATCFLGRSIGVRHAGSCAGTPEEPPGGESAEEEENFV
Assay [9] has as its target Dickkopf-related protein 1 (Homo sapiens) (UniProt O94907). Nature of the assay: small molecules binding DKK1 protein – biochemical, small-molecule microarray, 635 nm fluorescence scan, primary screen (AID 1106).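 Note: score merges emission near 667 nm with signal to noise over three replicate slides.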 Particulars: higher = more signal.
Assay [10] has as its system Inhibin beta A chain (activin A). Nature of the assay: small molecules binding activin A – biochemical, small-molecule microarray, 635 nm fluorescence scan, primary screen (AID 1107).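 Note: mouse activin A protein probed at 4.33 µg/mL on printed slides; score merges bound-protein fluorescence near 667 nm with spot signal-to-noise.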 Particulars: INHBA, higher = more signal.
Assay [11] concerns Human papillomavirus type 1a protein E7 (residues 44-93). Put plainly: small molecules binding HPV E7 44-93 – biochemical, small-molecule microarray, residues 44-93, 635 nm fluorescence, primary screen (AID 1108).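 Note: E7 fragment applied at 1 µg/mL in TBST for 1 h at 4 C; score combines spot fluorescence with its signal to noise ratio.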 Particulars: fluorescence 635 nm, higher = more signal.
The nature of assay [12]: hepatitis C replication reporter changes, two-sided – Huh7 cells, luciferase reporter, HCV replication inhibitor project, primary screen (AID 1109).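 Note: huh7 hepatoma cells harbouring a luciferase neomycin HCV replicon reporter; luciferase luminescence as measure of HCV replicon replication; test concentration not given here.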 Particulars: Huh7 HCV replicon luciferase reporter, 48 h; higher = more signal. For orientation: Reporter assays use an easily measured gene product as a stand-in for the process of interest.
Assay [13] has as its target Left-right determination factor 2 (Homo sapiens) (UniProt O00292). Put plainly: small molecules binding LEFTY2 protein – biochemical, small-molecule microarray, 635 nm fluorescence scan, primary screen (AID 1110). Particulars: higher = more signal.
The target in assay [14] is Calmodulin-1 (Homo sapiens) (UniProt P0DP23). Put plainly: small molecules binding calmodulin-1 with EGTA – biochemical, small-molecule microarray, Cy5-labelled CALM1, profiling panel (AID 1111).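 Note: labelled calmodulin applied in Tris saline Tween buffer holding calcium plus EGTA and DTT.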 The following applies: Cy5-CALM1 binding fluorescence, higher = more signal.
For assay [15] the target is unchanged. Put plainly: small molecules binding Ca-loaded calmodulin-1 – biochemical, small-molecule microarray, Cy5-labelled CALM1, plus calcium, artefact control for SMM control-protein annotation, profiling panel (AID 1112).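 Note: score merges spot fluorescence with signal to noise from triplicate slides.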 The following applies: Cy5-CALM1 binding fluorescence, higher = more signal.
Assay [16] is described as follows: probe aWnt5a binding to arrayed compounds – biochemical, biotinylated probe, 635/667 nm fluorescence, primary screen (AID 1113).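 Note: score merges 667 nm fluorescence intensity with signal-to-noise per printed feature.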 The following applies: small-molecule microarray, higher = more signal.
Assay [17] in a line: probe aShh binding to arrayed compounds – biochemical, biotinylated probe, 635/667 nm fluorescence, primary screen (AID 1114).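 Note: probe is biotin-labelled aShh protein from a stem cell growth factor screen; measures binding of labelled protein to compounds printed on the slide; score merges feature fluorescence at 667 nm with signal-to-noise.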 Particulars: small-molecule microarray, higher = more signal.
A short description of assay [18]: probe aNog binding to arrayed compounds – biochemical, biotinylated probe, 635/667 nm fluorescence, primary screen (AID 1115).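 Note: probe is biotinylated aNog protein used at 0.15 µg/mL for 1 h at 4 C; z-score combines 667 nm fluorescence of each spot with its signal to noise.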 Particulars: small-molecule microarray, higher = more signal.
Assay [19] has as its target Torsin-1A-interacting protein 1 (Homo sapiens) (UniProt Q5JTV8). Nature of the assay: compound microarray binding of lysate hLAP1 – cell lysate, small-molecule microarray, COS7 lysate, 635/667 nm fluorescence, primary screen (AID 1116). Particulars: 635 nm fluorescence, higher = more signal.
The target in assay [20] is Alpha-bungarotoxin (Bungarus multicinctus) (UniProt P60615). Nature of the assay: compounds binding labelled alpha-BTX control protein – biochemical, small-molecule microarray, Alexa647 label, 635/667 nm fluorescence, artefact control for SMM control protein annotation, profiling panel (AID 1117). Particulars: alpha-BTX-A647 binding fluorescence, higher = more signal.
Chain of Alpha-bungarotoxin (Bungarus multicinctus) (P60615 whole entry, looked up): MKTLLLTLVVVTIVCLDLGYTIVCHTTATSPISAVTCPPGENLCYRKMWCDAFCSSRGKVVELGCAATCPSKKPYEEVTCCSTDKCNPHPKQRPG

The source made the active and inactive calls.

Chain of Left-right determination factor 2 (Homo sapiens) (O00292 whole entry, looked up): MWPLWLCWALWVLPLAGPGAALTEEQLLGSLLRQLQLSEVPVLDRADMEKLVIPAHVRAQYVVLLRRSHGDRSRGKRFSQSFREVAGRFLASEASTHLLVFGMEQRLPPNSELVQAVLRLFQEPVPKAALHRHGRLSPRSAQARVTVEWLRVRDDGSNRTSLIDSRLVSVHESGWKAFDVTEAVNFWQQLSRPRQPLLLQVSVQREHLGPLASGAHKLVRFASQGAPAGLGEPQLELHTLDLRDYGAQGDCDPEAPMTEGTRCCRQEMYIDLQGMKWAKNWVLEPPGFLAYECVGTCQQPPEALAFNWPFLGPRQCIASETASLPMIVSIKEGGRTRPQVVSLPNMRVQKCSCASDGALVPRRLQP
Chain of Torsin-1A-interacting protein 1 (Homo sapiens) (Q5JTV8 whole entry, looked up): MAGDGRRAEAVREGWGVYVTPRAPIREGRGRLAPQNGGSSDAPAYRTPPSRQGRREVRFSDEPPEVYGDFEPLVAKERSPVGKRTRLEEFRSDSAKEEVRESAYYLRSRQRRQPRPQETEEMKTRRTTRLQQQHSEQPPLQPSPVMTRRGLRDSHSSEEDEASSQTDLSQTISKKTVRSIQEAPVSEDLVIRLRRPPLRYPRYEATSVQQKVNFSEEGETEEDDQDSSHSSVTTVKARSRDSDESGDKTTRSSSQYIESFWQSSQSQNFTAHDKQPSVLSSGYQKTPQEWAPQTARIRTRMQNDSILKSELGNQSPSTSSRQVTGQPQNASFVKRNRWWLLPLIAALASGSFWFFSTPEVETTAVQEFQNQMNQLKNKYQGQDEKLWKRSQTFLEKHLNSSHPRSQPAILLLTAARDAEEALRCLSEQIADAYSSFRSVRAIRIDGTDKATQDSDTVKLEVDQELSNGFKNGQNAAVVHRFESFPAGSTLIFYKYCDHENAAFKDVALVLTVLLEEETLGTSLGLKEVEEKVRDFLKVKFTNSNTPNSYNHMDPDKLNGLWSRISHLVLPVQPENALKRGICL
Chain of Dickkopf-related protein 1 (Homo sapiens) (O94907 whole entry, looked up): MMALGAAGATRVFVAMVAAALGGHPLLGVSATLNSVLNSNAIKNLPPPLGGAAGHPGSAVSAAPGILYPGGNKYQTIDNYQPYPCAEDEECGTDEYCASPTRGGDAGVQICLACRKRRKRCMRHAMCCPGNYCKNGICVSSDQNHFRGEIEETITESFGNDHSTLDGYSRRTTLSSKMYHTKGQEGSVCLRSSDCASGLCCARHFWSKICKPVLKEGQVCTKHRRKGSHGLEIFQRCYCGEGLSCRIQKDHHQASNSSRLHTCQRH

For `C=C(C)[C@@H]1CC=C(C(O)C2C=CC3C(=O)N(C)C(=O)C3N2Nc2ccc([N+](=O)[O-])cc2[N+](=O)[O-])CC1` (stereo not given in full), the composite z-score in [1] is 0.626; in assay [2], 0.989; in assay [3], 1.05; in [5], 0.85; in assay [6] it was 1.28; in assay [7] it was 0.963. The composite z-score in assay [8] came to 1.04; in assay [9] it was 0.0615; in assay [10] it was 1.35; in assay [11] it was 1.45; in [13] it was 0.265; in [14] it was 0.79. The composite z-score in assay [15] came out at 0.441; in assay [16], 0.101; in assay [17], 0.302; in [18], 1.46; in [19] it was 0.958; in [20] it was 1.95. Further, the results for the z-score in assay [4] and in [12] were 1.86 (inactive) and -0.44, respectively.
On to `CC(C)(C)OC(=O)CC[C@]1(C(=O)NCC(O)CO)N=C(c2ccc(OCCCO)cc2)O[C@H]1c1ccccc1N=[N+]=[N-]` (stereo not given in full), for which the composite z-score in assay [1] is 1.18; in assay [2] it was 1.24; in assay [3], 1.31; in assay [5], 1.4; in [6], -0.0629; in assay [7], -0.0913. The composite z-score in assay [8] is 0.352; in [9] it was 0.175; in assay [10], -0.0171; in assay [11], 0.438; in [13], 0.0607; in [14], 1.28. Moreover, the composite z-score in [15] is 0.434; in assay [16] it was 0.0775; in assay [17], -0.221; in [18] it was 1.36; in assay [19], 2.06; in [20] it was 0.931. Besides, the z-score in assay [4] was -0.254 (inactive); in assay [12], 1.18.
With `CC(C)N1C(=O)C[C@@](C(=O)NCCN2CCOCC2)(c2ccc([N+](=O)[O-])cc2)[C@H]1c1ccc(CO)cc1`, the composite z-score in assay [1] was 1.88; in assay [2] it was -0.477; in assay [3] it was 0.447; in assay [5], -0.945; in assay [6], -0.175; in assay [7], -1.12. The composite z-score in assay [8] was -0.854; in [9] it was -1.03; in assay [10], 0.16; in [11], -0.0369; in assay [13], -1.07; in [14], -0.701. Besides, the composite z-score was -0.272 in assay [15]; -0.298 in assay [16]; -0.221 in assay [17]; -0.478 in assay [18]; 2.15 in assay [19]; -0.418 in assay [20]. For the same molecule, the z-score in [4] was -0.286 (inactive); in assay [12], 0.323.
`COc1cc(OC)c(C(O)C2C=CC3C(=O)N(c4ccccc4)C(=O)C3N2Nc2ccc(C(C)C)cc2)cc1Br` (stereo not given): the composite z-score in assay [1] was determined as 0.891; in [2], 0.671; in [3] it was 0.605; in [5], 0.909; in [6], 1.3; in [7], 0.21. Further, the composite z-score amounted to 0.839 in assay [8]; 0.245 in assay [9]; 0.735 in [10]; 1.22 in assay [11]; 0.513 in assay [13]; 1.34 in assay [14]. Moreover, the composite z-score in assay [15] was found to be 0.382; in assay [16], 0.238; in assay [17] it was 0.158; in [18], 1.68; in assay [19] it was 0.695; in assay [20] it was 1.92. In addition, the z-score in assay [4] is -0.603 (inactive); in [12] it was -0.533.
Regarding `O=C(NC1CC1)[C@@H]1c2ccccc2C(=O)N(CC23CC4CC(CC(C4)C2)C3)[C@H]1c1ccc(CO)cc1`, the composite z-score in assay [1] was 0.728; in assay [2], -0.226; in assay [3] it was -0.0162; in assay [5], 1.41; in [6], 1.32; in assay [7], 1.03. The composite z-score was found to be 1.43 in assay [8]; 1.28 in assay [9]; 0.372 in assay [10]; 1.36 in assay [11]; 1.13 in [13]; 0.609 in [14]. The composite z-score in assay [15] was -0.657; in assay [16] it was -0.096; in [17], -0.138; in assay [18] it was -0.541; in [19], 0.755; in assay [20], 0.428. Also, the z-score in assay [4] was -0.724 (inactive); in assay [12], -1.22.
For `CC(C)C(=C=CC[C@H](O)c1ccccc1OCCO)C[C@H](O)COCc1ccccc1`, the composite z-score in [1] was 1.63; in [2], -0.293; in assay [3] it was -0.0177; in assay [5], 0.444; in [6], -0.409; in [7], -0.593. Moreover, the composite z-score is -0.428 in [8]; -0.42 in [9]; 0.482 in [10]; 0.257 in [11]; -0.274 in [13]; 0.444 in assay [14]. The composite z-score in [15] was -0.457; in assay [16], -0.128; in assay [17] it was -0.0681; in assay [18], -0.391; in assay [19], -0.251; in assay [20], 0.257. In addition, the figures for the z-score in [4] and in [12] were -0.114 (inactive) and -1.88, respectively.
As for `COCCCNC(=O)[C@@]1(CCC(=O)OC(C)(C)C)COC(c2ccc(OCCCO)cc2)=N1`, the composite z-score in assay [1] was 1.64; in assay [2], 0.117; in assay [3], 0.523; in assay [5], 0.693; in [6], 0.986; in assay [7], -0.106. In addition, the composite z-score was 0.219 in [8]; -0.0833 in assay [9]; 0.64 in [10]; 1.48 in [11]; -0.148 in [13]; -0.664 in assay [14]. The composite z-score in [15] was -0.0486; in [16], -0.124; in [17], -0.0169; in [18], -0.603; in [19], 2.01; in assay [20] it was 0.778. In addition, the figures for the z-score in assay [4] and in [12] were -1.09 (inactive) and -1.11, respectively.
With `O=C1O[C@@H](c2ccccc2)[C@@H](c2ccccc2)N2[C@@H](c3ccc(OCCO)cc3)[C@]3(C(=O)Nc4ccc(C#CCCO)cc43)[C@@H](C(=O)O)[C@H]12`, the composite z-score was 1.81 in assay [1]; 0.416 in [2]; 1.17 in [3]; 1.41 in assay [5]; 0.746 in assay [6]; 0.702 in assay [7]. The composite z-score was 0.988 in assay [8]; 0.151 in assay [9]; 1.34 in [10]; 1.08 in assay [11]; 0.687 in assay [13]; 2.03 in assay [14]. The composite z-score amounted to 0.408 in [15]; 0.663 in [16]; 0.582 in assay [17]; 2.45 in [18]; 1.99 in [19]; 1.95 in assay [20]. Moreover, the figures for the z-score in assay [4] and in assay [12] were 0.362 (inactive) and -0.22, respectively.
